This is a sample that favours compounds with a hit; in the whole collection about 1.4% have one here.
a7 integrin act – qHTS for Activators of Integrin-Mediated Alleviation for Muscular Dystrophy. hit rate 0.064% among 350,000. Potency, µM (highest dose often 38.3 µM), usual class: activators. alpha7betagal myoblasts, beta-gal FDG fluorescence, 48 h; note: nearly all actives have a fitted effect of over 60% in size
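Alpha7betagal+/- myoblasts (passage 13) were plated 16-24 hr, then exposed to compounds (1:260 dilution of DMSO stock) for 48 hours at 37C. After MPER lysis, β-galactosidase reporter activity was read as FDG fluorescence (ex 480/em 540) after 30 minutes.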
IL2 activator – qHTS of IL-2 Activators; IL-2 activation reporter assay, cell-based qHTS; stimulated with anti-CD3/CD4/CD28 beads; in transgenic mouse T cells; activation, % (series mostly up to about 46 µM); hit rate 0.065% among 360,000; AID 652025, 2013; in the data active = activation above about 50%; inconclusive = mostly about 30% to 49%
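Readout is EGFP and DsRed signal by fluorescent plate cytometry after 18 h at 37 degrees C. Transgenic mouse T cells (750/well) received compound for 60 min before bead stimulation (anti-CD3, anti-CD4, anti-CD28); memory T cells served as non-tolerant control.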
BCR signal inh – qHTS Assay to Find Inhibitors of Chronic Active B-Cell Receptor Signaling. ABC-DLBCL IkBa-CBG/CBR reporter, luminescence ratio, 4 h. hit rate 0.05% among 340,000. Potency, µM (highest dose often 46.1 µM), usual class: inhibitors; active = well fitted inhibition curve with a large enough effect in the signal ratio, with a control signal flat, not every such curve was filed as active; inconclusive = small, poorly fitted or top-dose-only effect, or effect the other way, or a change in a side signal; the % refers to the signal ratio
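Doxycycline induced both beetle luciferases in TMD8 lymphoma cells; IKK-driven degradation limits the IkappaBalpha-fused green signal, while red luminescence normalises for cell number and nonspecific effects. Compounds tested up to 46 uM, 4 hrs.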
Nrf2 ARE act – qHTS of Nrf2 Activators; AREc32 ARE-luciferase reporter (MCF7-derived line), luminescence, 24 h; Potency, µM (highest dose often 46.1 µM), most hits filed as activators; hit rate 0.31% among 410,000; note: nearly all actives have a fitted effect of over 65% in size
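AREc32_Fluc, 1000 cells/well, OPTI-MEM + 5% FBS, o/n 37 deg C 5% CO2; 23 nL cpd by pin tool, 24 hr; Steady-Glo 30 min RT, luminescence.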
BRCA1 expr act – qHTS Assay to Identify Small Molecule Activators of BRCA1 Expression; MCF7-BRCA1-FFLuc reporter, luminescence, 48 h; response scale: scaled: vehicle 0%, 10 µM genistein 100%; Potency, µM (top dose mostly 46.1 µM), most hits filed as activators; hit rate 1.1% among 380,000; AID 624202, 2012; note: nearly all actives have a fitted effect of over 80% in size
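MCF7 cells carrying a BRCA1-firefly luciferase reporter (2000 cells/well, phenol-red free MEM) were attached for 2 h at 37 °C, then given compounds for 48 h. Luminescence was read 15 min after luciferase reagent; activity normalized to genistein (10 microM) and DMSO.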
N370S GC mod – qHTS Assay for Inhibitors and Activators of N370S glucocerebrosidase as a Potential Chaperone Treatment of Gaucher Disease; Lysosomal acid glucosylceramidase (Homo sapiens), P04062; N370S GC spleen homogenate, 4MU-glucoside fluorescence; Potency, µM (titrated, usually from 59.4 µM), usual class: inhibitors; hit rate 0.092% among 330,000
Large screens that a line does not name were inactive. Unless noted, calls come from the whole dose curve; as a rule, active = well fitted curve in the direction sought with a large enough effect; inconclusive = small, poorly fitted or top-dose-only effect, or another doubt; inactive = no such curve, though single readings can be large; an effect the other way counts as inactive or inconclusive.

CC1(C)CC(=O)C(C2C3=C(CC(C)(C)CC3=O)Oc3ccccc32)C(=O)C1 (centres undefined)	none
CON(C)C(=O)/C=C/c1ccc([B-](F)(F)F)cc1	BRCA1 expr act 14.1µM (no result: BCR signal inh, N370S GC mod)
Cc1ccccc1CN1C(=O)c2ccccc2Sc2ccc(C(=O)NCCN3CCOCC3)cc21	N370S GC mod inconclusive
Cc1cccc(C)c1-n1c(C)nn(CC2CC2)c1=O	none
COCCN(C(=O)CSc1nnc(-c2ccc(C)cc2)n1N)c1c(N)n(Cc2ccccc2)c(=O)[nH]c1=O	none
COc1cccc(C(=O)O/N=C(\N)c2ccc(C)cc2)c1	BCR signal inh inconclusive
CCN(C[C@H]1N[C@@](C)(C(=O)OC)[C@H]2C(=O)N(C)C(=O)[C@@H]12)S(=O)(=O)c1ccc(OC)cc1	none (no result: N370S GC mod)
C[N+]1(CC(=O)c2ccc(O)c(O)c2)CCOCC1	none (no result: a7 integrin act, IL2 activator, BCR signal inh, Nrf2 ARE act, N370S GC mod)
O=C(Cc1ccc(Br)cc1)N1CCCCCC1	BRCA1 expr act 10µM
CC1CC(C)CN(C(=O)COC(=O)/C=C/c2ccco2)C1 (centres undefined)	BCR signal inh inconclusive, Nrf2 ARE act 14.1µM (no result: N370S GC mod)
CC(=O)c1cccc(NC(=O)C2Cc3c(-c4ccco4)ccnc3O2)c1 (centres undefined)	none (no result: a7 integrin act, BCR signal inh, N370S GC mod)
COc1ccc2nc(/C=N/NC(=O)CCCCCNC(=O)OC(C)(C)C)ccc2c1	none
Cc1ccc(CN2C(=O)c3ccccc3Sc3ccc(C(=O)NCCN4CCOCC4)cc32)cc1	BCR signal inh inconclusive, N370S GC mod inconclusive
COc1ccc(NC(=O)C2CC(=O)N/C(=N/N=C/c3ccco3)S2)cc1 (centres undefined)	Nrf2 ARE act 2.5µM
COc1cc(OC)c(OC)cc1/C=C1/Cc2ccccc2C1=O	IL2 activator 126, Nrf2 ARE act 5.6µM
CCCCCCN(C(=O)CCCN1C(=O)NC(c2ccc([N+](=O)[O-])cc2)C(C(=O)OCc2ccccc2)=C1C)C(C)C(=O)NCCCC (centres undefined)	none (no result: N370S GC mod)
CN(N=Nc1cccc([N+](=O)[O-])c1)c1ccccc1	BCR signal inh inconclusive, Nrf2 ARE act inconclusive
CN(Cc1cc(Cl)cc(Cl)c1)CC(C(=O)c1ccccc1)c1ccccc1 (centres undefined)	Nrf2 ARE act 11µM (no result: BCR signal inh, N370S GC mod)
C=COCC1CN2C(CCC(C)C2c2ccc(Br)cc2)C(=O)O1 (centres undefined)	none (no result: a7 integrin act, IL2 activator, BCR signal inh, Nrf2 ARE act, BRCA1 expr act)
O=C(NCc1ccccc1)c1cc(-c2ccco2)on1	BCR signal inh inconclusive, BRCA1 expr act 11µM
COc1cccc(CN(C)C(=O)c2ccccc2Sc2ccccc2C#N)c1OC	BCR signal inh inconclusive
COc1ccc(N2CCN(C(c3ccc(C)cc3)c3nnnn3C(C)(C)C)CC2)cc1 (centres undefined)	none (no result: a7 integrin act, IL2 activator, BCR signal inh, Nrf2 ARE act, N370S GC mod)
COc1ccc2c(c1)CC/C(=C/c1ccco1)C2=O	Nrf2 ARE act inconclusive, BRCA1 expr act 3.5µM
Cc1cccc(CN2C(=O)c3ccccc3Sc3ccc(C(=O)NCCN4CCOCC4)cc32)c1	a7 integrin act inconclusive, N370S GC mod 14.1µM
COc1cccc(/C=C/c2ccc3cccc(O)c3n2)c1OC	BCR signal inh inconclusive, Nrf2 ARE act inconclusive
COc1cc2c(cc1OC)C1(CCCC1)CNC2c1cccc([N+](=O)[O-])c1 (centres undefined)	none
COc1ccccc1CNC(=O)CSc1ccsc1[N+](=O)[O-]	BRCA1 expr act 13µM
O=C1C(=Cc2cccc(Cl)c2)Cc2ccccc21	Nrf2 ARE act 10µM (no result: a7 integrin act, BCR signal inh, N370S GC mod)
O=C(O)CC1(c2ccc(F)cc2)C2CC3CC(C2)CC1C3 (centres undefined)	none
Cc1cc(NC(=O)CN2C(=O)NC(CC(C)C)C2=O)ccc1Br (centres undefined)	none (no result: N370S GC mod)
Cc1cc(C(=O)CSc2ccc3c(c2)OCCO3)c(C)n1C1CC1	BCR signal inh inconclusive, BRCA1 expr act 11µM, N370S GC mod inconclusive
Cn1cncc1C#Cc1c(C=O)n(C)c2ccccc12	a7 integrin act inconclusive (no result: N370S GC mod)
Oc1ccc(CNCc2ccc3c(c2)OCO3)c2cccnc12	BCR signal inh 15µM (no result: a7 integrin act, IL2 activator, Nrf2 ARE act, BRCA1 expr act, N370S GC mod)
C=CCN1C(=O)/C(=C2/Sc3ccc(OC)cc3N2CC)SC1=S	IL2 activator 189.2
O=C(c1cc(-c2ccccc2O)on1)N1CCc2ccccc2C1	BCR signal inh inconclusive, BRCA1 expr act 10µM
C/C(=N\OC(=O)c1ccc(F)cc1)c1sc(-c2ccccc2)nc1C	BCR signal inh inconclusive, BRCA1 expr act 2.8µM, N370S GC mod inconclusive

Screens deposited in PubChem BioAssay by National Center for Advancing Translational Sciences (NCATS).
